According to PubChem BioAssay (Tox21):
Records with an inconclusive call do not appear. Activity calls are given as the source filed them. Calls come from the whole dose curve; as a rule, active = well fitted curve in the direction sought with a large enough effect in the repeat runs; inconclusive = weak or mixed curves; inactive = no such curve, though single readings can be large; an effect the other way counts as inactive or inconclusive.

Key:
[1] = qHTS RealTime-Glo MT Cell Viability Assay in HepG2 cells - 24 hour (AID 1224867); note: nearly all actives have a fitted effect of over 50% in size
Procedure, shortened: (§1)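 HepG2 cells (600/well) were dispensed with RealTime-Glo reagents, incubated 5 h at 37 °C, then treated with compounds in DMSO for up to 40 h. Nonlytic NanoLuc luminescence reflecting viable cells was read at each stated time point.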

[2] = qHTS RealTime-Glo MT Cell Viability Assay in HEK293 cells - 32 hour (AID 1224868); note: top concentration of the series differs between compounds; nearly all actives have a fitted effect of over 50% in size
Procedure, shortened: (§2)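 HEK293 cells seeded with NanoLuc/prosubstrate reagent, rested 5 h at 37 C, then dosed and kept at 37 C up to 40 h. Nonlytic real-time luminescence from viable cells read at 0, 8, 16, 24, 32 and 40 h.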

[3] = A CellTox Green Cytotoxicity Assay to monitor cytotoxicity in HEK293 cells - 0 hour (AID 1224869); note: nearly all actives have a fitted effect of over 50% in size
Procedure, shortened: (§3)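 Dead-cell fluorescence measured kinetically: asymmetric cyanine dye, HEK293, 600 cells/well, 5 h settle, 23 nL cpd/DMSO, 37 C, reads 0–40 h every 8 h.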

[4] = A CellTox Green Cytotoxicity Assay to monitor cytotoxicity in HEK293 cells - 40 hour (AID 1224871); note: nearly all actives have a fitted effect of over 45% in size
Procedure, shortened: as §3

[5] = qHTS RealTime-Glo MT Cell Viability Assay in HepG2 cells - 8 hour (AID 1224873); note: nearly all actives have a fitted effect of over 55% in size
Procedure, shortened: (§4)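 HepG2 cells mixed with RealTime-Glo MT reagents (NanoLuc plus cell-permeant prosubstrate) were seeded at 600 cells/well, incubated 5 h at 37 C/5% CO2, then pinned with compounds in DMSO; nonlytic luminescence tracked viability during 40 h treatment.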

[6] = qHTS RealTime-Glo MT Cell Viability Assay in HEK293 cells - 40 hour (AID 1224874); details: RealTime-Glo luminescence, stronger effect = lower value; note: nearly all actives have a fitted effect of over 50% in size
Procedure, shortened: (§5)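 600 HEK293 cells per well, dispensed already mixed with RealTime-Glo MT reagents. Compound dosing came 5 h later. The same wells were read for luminescence at 0, 8, 16, 24, 32 and 40 h of exposure at 37 C.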

[7] = A CellTox Green Cytotoxicity Assay to monitor cytotoxicity in HEK293 cells - 24 hour (AID 1224875); note: series mostly up to about 77 µM; nearly all actives have a fitted effect of over 45% in size
Procedure, shortened: as §3

[8] = A CellTox Green Cytotoxicity Assay to monitor cytotoxicity in HepG2 cells - 16 hour (AID 1224876); note: nearly all actives have a fitted effect of over 45% in size
Procedure, shortened: (§6)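 First, HepG2 cells (600/well) mixed with reagent were plated; second, after 5 h at 37 C they received compounds via pintool; third, fluorescence was measured at 0 h through 40 h at 8 h intervals.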

[9] = qHTS RealTime-Glo MT Cell Viability Assay in HepG2 cells - 32 hour (AID 1224877); note: nearly all actives have a fitted effect of over 55% in size
Procedure, shortened: as §1

[10] = A CellTox Green Cytotoxicity Assay to monitor cytotoxicity in HepG2 cells - 24 hour (AID 1224878); note: nearly all actives have a fitted effect of over 45% in size
Procedure, shortened: as §6

[11] = qHTS RealTime-Glo MT Cell Viability Assay in HEK293 cells - 0 hour (AID 1224880)
Procedure, shortened: as §5

[12] = A CellTox Green Cytotoxicity Assay to monitor cytotoxicity in HEK293 cells - 32 hour (AID 1224881); note: nearly all actives have a fitted effect of over 40% in size
Procedure, shortened: as §3

[13] = A CellTox Green Cytotoxicity Assay to monitor cytotoxicity in HepG2 cells - 0 hour (AID 1224882); note: nearly all actives have a fitted effect of over 35% in size
Procedure, shortened: as §6

[14] = A CellTox Green Cytotoxicity Assay to monitor cytotoxicity in HepG2 cells - 32 hour (AID 1224883); note: nearly all actives have a fitted effect of over 50% in size
Procedure, shortened: as §6

[15] = A CellTox Green Cytotoxicity Assay to monitor cytotoxicity in HEK293 cells - 8 hour (AID 1224884); note: nearly all actives have a fitted effect of over 35% in size
Procedure, shortened: as §3

[16] = qHTS RealTime-Glo MT Cell Viability Assay in HepG2 cells - 16 hour (AID 1224885); note: nearly all actives have a fitted effect of over 50% in size
Procedure, shortened: as §1

[17] = qHTS RealTime-Glo MT Cell Viability Assay in HEK293 cells - 24 hour (AID 1224886)
Procedure, shortened: as §2

[18] = A CellTox Green Cytotoxicity Assay to monitor cytotoxicity in HepG2 cells - 40 hour (AID 1224879); note: nearly all actives have a fitted effect of over 40% in size
Procedure, shortened: as §6

[19] = qHTS RealTime-Glo MT Cell Viability Assay in HepG2 cells - 40 hour (AID 1224870); note: nearly all actives have a fitted effect of over 50% in size
Procedure, shortened: as §4

[20] = qHTS RealTime-Glo MT Cell Viability Assay in HEK293 cells - 16 hour (AID 1224872)
Procedure, shortened: as §2
% is set by controls: 0 for no effect and ±100 for the full control effect.

O=C(O)P(=O)(O)O
inactive: outcome [1] | outcome [2] | outcome [3] | Potency [4] | outcome [5] | max response [6] 10.7% | Potency [7] | Potency [8] | outcome [9] | Potency [10] | Potency [11] | Potency [12] | Potency [13] | Potency [14] | Potency [15] | outcome [16] | outcome [17]

CCC(C)SSC(C)CC (configuration not stated)
inactive: outcome [1] | outcome [2] | outcome [3] | Potency [4] | outcome [5] | max response [6] 3.14% | Potency [8] | outcome [9] | Potency [10] | Potency [18] | Potency [11] | Potency [12] | Potency [13] | Potency [14] | outcome [16] | outcome [17]

O=C1CCCc2c(O)cccc21
inactive: outcome [1] | outcome [2] | outcome [19] | Potency [4] | outcome [20] | outcome [5] | max response [6] 3.41% | Potency [7] | Potency [8] | outcome [9] | Potency [11] | Potency [12] | Potency [13] | Potency [15] | outcome [16] | outcome [17]

C=CCOC(=O)CCCCCCCC
inactive: outcome [1] | outcome [3] | outcome [19] | Potency [4] | outcome [20] | outcome [5] | max response [6] 16% | Potency [7] | Potency [8] | outcome [9] | Potency [10] | Potency [18] | Potency [11] | Potency [12] | Potency [13] | Potency [14] | Potency [15] | outcome [16] | outcome [17]

CCCCC(CC)CCC(CC(C)C)OS(=O)(=O)O (configuration not stated)
inactive: outcome [1] | outcome [3] | outcome [19] | Potency [4] | outcome [20] | outcome [5] | max response [6] -2.38% | Potency [7] | Potency [8] | outcome [9] | Potency [10] | Potency [18] | Potency [11] | Potency [12] | Potency [13] | Potency [14] | Potency [15] | outcome [16] | outcome [17]

CC(C)(C)C(=O)CC(=O)C(C)(C)C
inactive: outcome [1] | outcome [2] | outcome [19] | Potency [4] | outcome [20] | outcome [5] | max response [6] -12.1% | Potency [7] | Potency [8] | outcome [9] | Potency [18] | Potency [11] | Potency [12] | Potency [13] | Potency [14] | Potency [15] | outcome [16] | outcome [17]

Nc1cc(S(=O)(=O)O)ccc1O
inactive: outcome [1] | outcome [2] | outcome [19] | Potency [4] | outcome [20] | outcome [5] | max response [6] 14.9% | Potency [8] | outcome [9] | Potency [10] | Potency [18] | Potency [11] | Potency [13] | Potency [14] | Potency [15] | outcome [16] | outcome [17]

CCCCC(O)/C=C(C)/C=C/C=C/C(=O)N1CCCC1=O (configuration not stated)
inactive: outcome [1] | outcome [2] | outcome [19] | Potency [4] | outcome [20] | outcome [5] | max response [6] 2.14% | Potency [8] | outcome [9] | Potency [18] | Potency [11] | Potency [12] | Potency [13] | Potency [14] | Potency [15] | outcome [16] | outcome [17]

COc1ccccc1N1CCN(CC(O)COc2cc(OC)c(OC)c(OC)c2)CC1 (configuration not stated)
inactive: outcome [1] | outcome [2] | outcome [19] | Potency [4] | outcome [20] | outcome [5] | max response [6] 4.13% | Potency [7] | outcome [9] | Potency [10] | Potency [18] | Potency [11] | Potency [12] | Potency [13] | Potency [14] | Potency [15] | outcome [16] | outcome [17]

Cc1cc(=O)oc2cc(O[C@@H]3SC[C@@H](O)[C@H](O)[C@H]3O)ccc12
inactive: outcome [1] | outcome [3] | outcome [19] | Potency [4] | outcome [20] | outcome [5] | max response [6] -5.1% | Potency [7] | Potency [8] | outcome [9] | Potency [10] | Potency [18] | Potency [11] | Potency [13] | Potency [14] | Potency [15] | outcome [16] | outcome [17]

C/C=C(\C)C(=O)OC/C=C(\C)CCC=C(C)C
inactive: outcome [1] | outcome [2] | outcome [19] | Potency [4] | outcome [20] | outcome [5] | max response [6] 7.26% | Potency [7] | Potency [8] | outcome [9] | Potency [10] | Potency [18] | Potency [11] | Potency [13] | Potency [14] | Potency [15] | outcome [16] | outcome [17]

COc1cc(OC)cc(OC)c1
inactive: outcome [1] | outcome [2] | outcome [19] | Potency [4] | outcome [20] | outcome [5] | max response [6] 6.85% | Potency [7] | Potency [8] | outcome [9] | Potency [18] | Potency [11] | Potency [13] | Potency [14] | Potency [15] | outcome [16] | outcome [17]

CC(CN1CC(=O)NC(=O)C1)N1CC(=O)NC(=O)C1 (configuration not stated)
inactive: outcome [1] | outcome [2] | outcome [19] | Potency [4] | outcome [20] | outcome [5] | max response [6] -4.03% | Potency [7] | Potency [8] | outcome [9] | Potency [10] | Potency [18] | Potency [11] | Potency [12] | Potency [13] | Potency [14] | Potency [15] | outcome [16] | outcome [17]

Cc1ccc(O)c(C(=O)c2ccccc2)c1
inactive: outcome [1] | outcome [2] | outcome [19] | Potency [4] | outcome [20] | outcome [5] | max response [6] -5.5% | Potency [7] | Potency [8] | outcome [9] | Potency [10] | Potency [18] | Potency [11] | Potency [12] | Potency [13] | Potency [14] | Potency [15] | outcome [16] | outcome [17]

Cc1ccc(Br)cc1
inactive: outcome [1] | outcome [2] | outcome [19] | Potency [4] | outcome [20] | outcome [5] | max response [6] 0.938% | Potency [7] | Potency [8] | outcome [9] | Potency [10] | Potency [18] | Potency [11] | Potency [12] | Potency [13] | Potency [14] | Potency [15] | outcome [16] | outcome [17]
